Hits are enriched below; roughly 3.4% of the tested compounds scored in any of these assays.
FBW7 act – human FBW7 E3 ligase activation, primary screen; Q969H0; AlphaScreen FBW7–phospho-cyclin E peptide binding, activator screen; normalized activity (activation), % at 26.1 µM; actives 0.13% (n = 650,000); AID 1259310; in the data active = normalized activity above about 1.9%;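 note: purified mutant Fbw7 with reduced substrate affinity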
MITF primary – inhibitors of human MITF; O75030; inhibition, % at 2.6 µM; AlphaScreen MITF homodimerization, bead proximity signal; actives 0.91% (n = 650,000); AID 1259374; in the data active = inhibition above about 50%;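 note: 0% = vehicle wells with protein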
GPR151 activ – human GPR151 activation | PathHunter beta-arrestin GPR151 cells, luminescence | activation, % at 11.2 µM | AID 1508602 | actives 1% (n = 650,000); in the data active = activation above about 4.9%;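 note: 0% = median of compound wells and 100% = cells with positive control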
Target sequence (Q8TDV0 whole entry, looked up): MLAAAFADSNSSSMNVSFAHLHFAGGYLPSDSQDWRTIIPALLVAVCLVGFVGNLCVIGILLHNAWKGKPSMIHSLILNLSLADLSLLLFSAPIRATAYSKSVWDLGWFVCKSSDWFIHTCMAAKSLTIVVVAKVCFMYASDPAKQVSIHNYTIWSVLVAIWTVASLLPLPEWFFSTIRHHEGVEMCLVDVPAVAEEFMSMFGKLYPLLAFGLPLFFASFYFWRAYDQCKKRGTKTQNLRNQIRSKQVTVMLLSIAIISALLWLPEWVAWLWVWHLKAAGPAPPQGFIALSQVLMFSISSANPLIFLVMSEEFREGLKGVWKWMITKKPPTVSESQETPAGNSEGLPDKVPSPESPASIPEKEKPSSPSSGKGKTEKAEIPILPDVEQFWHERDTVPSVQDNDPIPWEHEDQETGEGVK
TEAD-YAP inh – TEAD-YAP interaction inhibition. AID 1259422. actives 1.4% (n = 640,000). inhibition, % at 9.12 µM. HEK-TIYL cells, TEAD-Gal4/YAP UAS-luciferase luminescence; in the data active = inhibition above about 32%;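 note: 0% = median of test compound wells and 100% = reference inhibitor wells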
MITF confirm – confirmation of human MITF inhibitors; shares compounds with MITF primary; inhibition, % at 2.6 µM; AlphaScreen MITF homodimerization, biotin/His-MITF beads; actives 16% (n = 4,700);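 active = inhibition above a cutoff derived from the DMSO control wells, cut at about 28% in these data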;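 note: 0% = MITF dimer wells with DMSO only; inhibitors lower the bead chemiluminescence by keeping MITF from dimerizing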
AS interf DR – counter-screen: compounds optically interfering with AlphaScreen; AlphaScreen optical interference counterscreen, cell-free; actives 6% (n = 480); shares compounds with MITF primary; IC50, µM; AID 1259373; call rule not given here
AS interf ctr – counter-screen: compounds optically interfering with AlphaScreen; shares compounds with MITF primary; LysRS AlphaScreen counterscreen, signal interference, triplicate; inhibition, % at 2.6 µM; actives 7.6% (n = 4,700); AID 1259376;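 active = inhibition above a cutoff derived from the DMSO control wells, cut at about 30% in these data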
* hit, by the source's call; . = not tested or not shown; ! = not active in a repeat.

SMILES	FBW7 act	MITF primary	GPR151 activ	TEAD-YAP inh	MITF confirm	AS interf ctr	others
Cn1cnnc1SCC(=O)NC1=NN=C(c2ccccc2)CS1	-1	-2	0	2	.	.
O=[N+]([O-])c1cccc(CN2CCC(N3CCN(c4ccccc4)CC3)CC2)c1	0	74*	0	2	1	4
CN(C)c1ccc(N=c2cc(-c3ccccc3)cc(-c3ccccc3)s2)cc1	0	54*	-2	-3	12	17
CCOC(=O)C(C)Oc1cc2oc(=O)cc(C)c2cc1CC (stereo not drawn)	0	-13	-1	-9	.	.
COc1ccc(OC)c(CN(CCCN(C)C)CCCN(C)C)c1	0	59*	0	-7	-11	-6
O=[N+]([O-])c1ccccc1CN1CCN(c2ccccn2)CC1	0	54*	0	8	1	-3
N#C/C(=C\c1ccc(O)cc1O)c1nc2ccccc2[nH]1	0	-4	-5	-33	.	.
N#Cc1cc([N+](=O)[O-])ccc1NC(=O)COC(=O)c1ccco1	0	-2	1	-18	.	.
CCS(=O)(=O)N1CCN(Cc2cc(Br)ccc2OC)CC1	0	52*	0	23	10	14
COc1ccc(CN2CCN(Cc3ccc(C)cc3)CC2)cc1OC	0	67*	0	8	7	-7
Cc1ccc(C)n1C(CC(=O)O)c1ccsc1 (stereo not drawn)	0	80*	1	4	68*	11	AS interf DR=>6.8
CCCCCC(C)(C)NC(=O)CN1CCOCC1	0	51*	0	-2	11	8
N#CCCn1cc(CNCc2ccccc2)c(-c2ccccc2)n1	0	54*	2	4	14	13
Cc1csc(NC(=O)CSc2nnc(-c3ccccc3Cl)o2)n1	0	2	-2	-23	.	.
COc1ccc(CNC(=O)c2c(O)c3c([nH]c2=O)CCCC3)cc1	1	51*	-1	-4	7	15
O=C(CN1CCN(Cc2nc(-c3ccco3)cs2)CC1)NCCc1ccccc1	0	76*	-1	3	14	12
COc1ccc(S(=O)(=O)Nc2ccc(-n3c(C)nc4ccccc4c3=O)cc2)cc1	0	-5	-1	-14	.	.
c1ccc(-c2cc3ccccc3[nH]2)nc1	0	17	-3	-38	.	.
NC(=O)c1cc(NC(=O)COC(=O)COc2cccc(C(F)(F)F)c2)cc(C(N)=O)c1	0	53*	1	1	48*	3	AS interf DR=>6.5
CCCCOc1ccc(OCCOCCN2CCN(CC)CC2)cc1	0	65*	0	-2	12	14
CCCn1c(N2CCN(CC(=O)Nc3ccc(C(C)=O)cc3)CC2)nc2ccccc21	0	3	0	3	.	.
Cc1cc(=O)[nH]c(N/N=C/c2c3ccccc3cc3ccccc23)n1	0	51*	-2	-1	24	-4
COc1ccc(CN2CCN(C(=O)c3cc(OC)c(OC)c(OC)c3)CC2)cc1Br	1	52*	-2	-4	6	2
COc1ccc(CCNC(=O)CN2CCN(Cc3nc(-c4ccco4)cs3)CC2)cc1OC	-1	70*	0	8	28*	12	AS interf DR=>6.5
O=C(COc1ccc(Cl)cc1Cl)NCc1ccco1	0	13	0	-53	.	.
SMILES	FBW7 act	MITF primary	GPR151 activ	TEAD-YAP inh	MITF confirm	AS interf ctr	others
O=C(Nc1ccc(NC(=O)c2cc([N+](=O)[O-])ccc2Br)cc1)c1ccc(Br)cc1	1	9	-1	9	.	.
COc1ccc(C(=O)N2CCN(Cc3ccc4ccccc4c3)CC2)cc1OC	0	70*	0	38*	12	22
COc1cccc(CN2CCN(C(=O)c3ccncc3)CC2)c1OC	1	83*	-1	7	11	19
O=C1C(NC2CCCCC2)=C(N2CCCCC2)C(=O)c2ccccc21	1	16	-1	1	.	.
O=C(COc1ccccc1N1C(=O)c2ccccc2C1=O)c1ccc(F)cc1	0	60*	2	-5	2	6
CCc1ccc2oc(-c3cccc(NC(C)=O)c3)nc2c1	1	0	-6	-12	.	.
O=[N+]([O-])c1cc([N+](=O)[O-])c2cc[nH]c2c1	0	69*	0	-2	0	4
CCOCCCNC(=O)c1ccc2c(c1)nc(C)n2-c1cc(C)ccc1OC	0	-3	2	15	.	.
COc1cc(OC)cc(C(=O)N2CCN(Cc3ccc(OC)c(OC)c3)CC2)c1	0	35	1	3	.	.
